From PubChem
KDM5B inh: Primary screen for KDM5B Histone Demethylases FDH-coupled qHTS; KDM5B demethylase, FDH-coupled NADH fluorescence (FDH is formaldehyde dehydrogenase); Potency, µM (top dose mostly 57.7 µM), actives largely listed as inhibitors; Lysine-specific demethylase 5B (Homo sapiens), Q9UGL1; 220,000 tested, 2.6% active; AID 1347165, 2019; active = well fitted inhibition curve with a large enough effect; inconclusive = small, poorly fitted or top-dose-only effect; inactive = no such curve, though single readings can be large or run the other way; note: nearly all actives have a fitted effect of over 70% in size
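Compound dilutions met 200 nM (final) KDM5BΔAP for 10 min at room temperature before substrate addition. The substrate mix held 12.5 µM H3K4me3 with cofactors 25 µM α-ketoglutarate and 50 µM Fe²⁺. NADH signal gain over 30 min defined activity.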
IP6K1 inh: Primary qHTS assay for small molecule inhibitors of Inositol hexaphosphate kinase 1 (IP6K1) | Inositol hexakisphosphate kinase 1 (Homo sapiens), Q92551 | IP6K1 kinase, ADP-Glo luminescence, 2 h; stronger effect = lower value | activity change, % (series mostly up to about 58 µM) | 140,000 tested, 0.81% active; in the data active = activity change below about -25%
Target sequence (Q92551 whole entry, looked up): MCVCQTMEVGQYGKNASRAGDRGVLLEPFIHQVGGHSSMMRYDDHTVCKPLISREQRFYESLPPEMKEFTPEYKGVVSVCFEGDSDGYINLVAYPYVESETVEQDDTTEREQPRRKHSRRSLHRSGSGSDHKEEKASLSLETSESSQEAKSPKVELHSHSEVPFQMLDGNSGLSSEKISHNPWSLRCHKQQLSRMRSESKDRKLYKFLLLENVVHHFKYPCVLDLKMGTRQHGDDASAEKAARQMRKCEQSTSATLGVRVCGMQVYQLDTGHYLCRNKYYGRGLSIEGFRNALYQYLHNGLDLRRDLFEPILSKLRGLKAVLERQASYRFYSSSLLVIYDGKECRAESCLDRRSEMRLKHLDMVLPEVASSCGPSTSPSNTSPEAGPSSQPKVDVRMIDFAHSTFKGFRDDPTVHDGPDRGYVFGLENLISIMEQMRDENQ
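ADP-Glo luminescence measures ADP made by human IP6K1 during a 2 h RT reaction with ATP/IP6 (mix at 1.3 mM/130 uM); top library doses 57.5 and 19.1 uM final.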
A number is an active result; 0 = inactive; ? = inconclusive; - = not tested or not shown. An excerpt weighted towards active compounds, which were near 2.7% of everything screened.

SMILES	KDM5B inh	IP6K1 inh
COCCN1C(=O)C(=O)/C(=C(/O)c2ccc(OC(C)C)c(C)c2)C1c1ccc(Br)cc1 (stereo unspecified)	0	-
Cn1c(=O)c2c(-c3ccccc3)n(CCCO)cc2n(C)c1=O	?	0
O=C(NC1CC1)c1nc(-c2cccc(F)c2)c2cnccn12	0	0
Cn1ncc2c(C(=O)NCC#N)cc(-c3ccc(F)cc3)nc21	-	0
COc1ccccc1C(=O)N1CCCC(c2nn[nH]n2)C1 (stereo unspecified)	0	0
Nc1nccnc1C(=O)NCCNc1cnccn1	0	-
COc1ccc(-c2cc3c(=O)n(CCNC(=O)c4ccccc4C)ccn3n2)cc1	20µM	0
COc1cc(/C=C2/NC(=O)NC2=O)cc(Cl)c1OCc1cccc(C(=O)O)c1	0	-
Cc1cc2nc(CO[C@H]3CN(Cc4ccc(S(C)(=O)=O)cc4)C[C@H]3F)[nH]c2cc1C	0	0
O=C(NC1CCN(c2cc(-c3cccs3)[nH]n2)C1)c1ccccn1 (stereo unspecified)	?	0
COc1ccccc1N1CCCc2ncc(C(=O)N3CCCC[C@@H]3Cc3ccccc3)cc21	25.1µM	0
Fc1ccc(CNCCN2CCCC2)c(F)c1	0	-
COc1ccc2[nH]c3c(c2c1)CCNC31CCN(C(C)C)CC1	22µM	0
Cn1nnnc1C1CCCN(C(=O)c2cccc3[nH]ccc23)C1 (stereo unspecified)	31.6µM	0
CCN(CC)S(=O)(=O)N1CC=C(c2c(OC)cc(OC)cc2OC)CC1	0	-
N#Cc1cccc(N2CCC3(CC(=O)NC3=O)C2)n1 (stereo unspecified)	28µM	0
Cc1oc(C)c2c(=O)cc(-c3ccc4c(c3)OCO4)cc(OC(=O)c3cccc(Cl)c3)c12	?	0
Cc1ccccc1-c1nccn2c(C3CN(C(=O)c4cc5ccccc5[nH]4)C3)ncc12	50µM	0
COCCNc1ncccc1-c1noc([C@@H]2CCCN2Cc2ccccc2OC)n1	?	0
Cc1cccc2ncc(C(=O)N3CCC4(CCNC(=O)CC4)CC3)c(=O)n12	22µM	0
Cc1ccc(CNC(=O)C(C)n2nc(C)n3c(cc4sccc43)c2=O)cc1 (stereo unspecified)	0	0
COC[C@@H]1CN(Cc2ccc3cc[nH]c3c2)C[C@H]1c1nc(C)no1	0	0
Cc1cc(C)n(-c2nc3c(c(=O)n(Cc4c(F)cccc4Cl)c(=O)n3C)n2C(C)C)n1	0	-
Cc1ccc(-c2nn(CC(=O)O)c(=O)c3ccccc23)cc1	0	-
COc1ccc(-c2cccc(C(=O)N3CCN(c4ncccn4)CC3)c2)nn1	-	0
SMILES	KDM5B inh	IP6K1 inh
O=C(Cc1ccc2ccccc2c1)Nc1nccs1	0	-
CC(=O)N1CC2(CCCN(CC3CCCCC3)C2)Cc2ccccc21 (stereo unspecified)	?	0
COc1ccc2nc(SCc3csc(NC(C)=O)n3)[nH]c2c1	0	-
N#CCc1nc(N)c2ccccc2n1	0	-
CCCOc1nccnc1NC1CCN(C(=O)c2ccsc2)CC1	28µM	0
COc1ccc2[nH]c3c(c2c1)CCNC31CCN(C(=O)COc2ccc(F)cc2)CC1	?	0
Cc1ccc(C(=O)COc2cccn3c(=O)c(-c4cc(C)n(-c5ccccc5)n4)c(C)nc23)cc1	?	0
COc1ccc(NC(=O)c2ccccc2C)c2cccnc12	0	-
CC(C)c1nccn1CCCNC(=O)c1ccc(-c2ccc(F)cc2)nc1	0	0
CC(C)CCNC(=O)c1ccc(-c2ccc(N3CCSCC3)nc2)cc1	22µM	0
O=C(N[C@H]1C[C@H]2C(=O)NC[C@@H](CCC(=O)N3CCN(c4ccccn4)CC3)N2C1)C1CC1	31.6µM	0
N#Cc1cccc(-c2cn3c(n2)N(C(=O)c2ccccc2F)CCC3)c1	20µM	0
O=C(C1CC1)N1CCC(c2nn(-c3ccccn3)c(=O)[nH]2)CC1	-	0
Cc1ccc(C(=O)N2CCc3nc(C(C)C)nc(-c4ccc(Cl)cc4)c3C2)cc1	-	0
COc1ccc(OCC2CN(Cc3cccc(F)c3)C(=O)c3ccc(C)nc3O2)cc1 (stereo unspecified)	-	0
O=C1CC2(CCN(c3cncc(C(=O)N4CCCCC4)n3)C2)C(=O)N1 (stereo unspecified)	28µM	0
COCC(=O)NC[C@H]1CCN(Cc2ccc(Cl)cc2)C[C@H]1N(C)C	0	0
Cc1cc(N2CCCCC2)nc(Nc2ccc(NC(=O)Nc3ccccc3)cc2)n1	0	-
COc1nccnc1NC1CCN(C(=O)NC2CCCCC2)CC1	32µM	0
